Screens as filed in PubChem.
TRHR enhancer = allosteric enhancers of human TRH receptor; 360,000 compounds, 0.66% hits; TRHR cells, fluo-8 calcium fluorescence, EC20 TRH enhancement; enhancement, % at 2 µM; in the data active = enhancement above about 30%; also: 0% is about no effect
Target sequence (P34981 whole entry, looked up): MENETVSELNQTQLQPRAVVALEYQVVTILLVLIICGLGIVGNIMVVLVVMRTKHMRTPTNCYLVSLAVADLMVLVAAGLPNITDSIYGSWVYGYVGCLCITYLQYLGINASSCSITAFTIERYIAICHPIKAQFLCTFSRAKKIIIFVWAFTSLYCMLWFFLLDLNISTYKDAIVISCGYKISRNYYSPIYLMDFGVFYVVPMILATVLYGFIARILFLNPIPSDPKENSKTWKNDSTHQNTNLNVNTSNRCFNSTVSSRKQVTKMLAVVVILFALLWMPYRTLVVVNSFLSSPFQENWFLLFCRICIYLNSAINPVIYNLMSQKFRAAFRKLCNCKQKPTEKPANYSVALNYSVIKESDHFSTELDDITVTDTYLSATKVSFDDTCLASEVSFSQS
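TRHR-expressing cells loaded with fluo-8 calcium dye were read kinetically (ex 480/em 530) during compound addition, then stimulated with an EC20 of TRH (10 nM final). Enhancement of the Gq-mediated intracellular calcium response was scored.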
D1 potentiator = human D1 dopamine receptor positive modulation; P21728; HEK293 TREx D1 cells, calcium flux, dopamine EC20 potentiation; potentiation, % at 10 µM; 360,000 compounds, 0.036% hits; in the data active = potentiation above about 30%; also: 0% is about no effect
D1 antagonist = blocks dopamine activation of the human D1 receptor | P21728 | HEK293 TREx D1 cells, calcium flux, dopamine EC80; hits give low values | activity change, negative = inhibition, % at 10 µM | 360,000 compounds, 3.2% hits | AID 504652; in the data active = activity change below about -30%; also: % is scaled to controls: 0 for no effect and ±100 for the full control effect
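Using tetracycline-induced force-coupled D1 Hek293 cells and a calcium dye, signals were followed for 180 s after compound, then for 180 s after EC80 dopamine, to detect inhibitors.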
TRHR agonist = TRH receptor (human) agonism. P34981. TRHR cells, calcium flux fluo-8, FDSS agonist mode. activation, % at 2 µM. 360,000 compounds, 0.18% hits; also: 0% is about no effect
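Read-out: compound-evoked intracellular calcium rise in TRHR cells, fluo-8 dye, kinetic FDSS fluorescence at 1 s/cycle following a 10-cycle baseline. Cells cultured overnight before dye loading (30 min–1.5 h, RT).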
D1 agonist = human D1 receptor agonism. P21728. HEK293 T-REx D1 cells, calcium flux, agonist mode. activation, % at 2 µM. 360,000 compounds, 1% hits. AID 504660; also: 0% is about no effect
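Agonism was scored from calcium flux recorded over 180 s (1 read/s) after pintool compound addition, following a 10-cycle baseline. Cells were inducible force-coupled HEK293 TREx D1, plated overnight at 30 C and loaded with no-wash calcium dye.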
* marks the source's active call; other numbers are inactive results; · = not tested or not shown. Hits are enriched below; roughly 4.6% of the tested compounds scored in any of these assays. Rule as the data show it, unless noted: active = activation above about 30%; inactive = the rest.

SMILES	TRHR enhancer	D1 potentiator	D1 antagonist	TRHR agonist	D1 agonist
CCCc1cc(C(=O)Nc2cc(Br)ccc2O)no1	-5	-4	-15	0	40*
COc1cc(C(=O)NCCOc2ccc(F)cc2)c(Br)c(OC)c1OC	7	4	-55*	-4	1
Cc1c2cnn(CC(=O)N3CCCCC3)c(=O)c2c(C)n1Cc1ccc(Cl)cc1	-5	-3	-2	1	9
COc1ccccc1NS(=O)(=O)c1ccc(C(=O)N2CCCC(C(F)(F)F)C2)cc1 (stereo not given)	-9	0	4	-1	17
CN1C2CCC1CC(NC(=O)c1ccc(Cl)cc1)C2 (stereo not given)	4	3	-32*	3	30
O=C(CN1CCN(c2ccccc2F)CC1)c1c[nH]c2ccccc12	-5	-8	-6	0	10
C=CCc1ccccc1OCCSc1nc(-c2ccccc2F)nc2cc(=O)[nH]n12	-16	-8	-9	0	4
Cc1oc(-c2ccc(C(=O)NCc3ccccc3F)cc2)nc1COc1ccccc1	-20	-4	-54*	1	11
Cc1ccc2oc(-c3cc(NC(=O)c4ccco4)ccc3Cl)nc2c1	28	-1	-39*	0	-2
CCOc1ccc(CCNC(=O)c2ccc3c(c2)c(C)c(C)n3Cc2ccccc2)cc1OCC	-1	3	11	0	1
O=C1CC(Cc2ccccc2)C(=O)N1CCc1ccc2c(c1)OCO2 (stereo not given)	12	3	-8	0	2
COc1ccc(-c2nnc(-c3cccnc3)o2)cc1OC	0	-7	7	0	3
CCN1C(C(=O)c2ccccc2)=C(OC(=O)c2ccc(Cl)cc2)c2ccccc2S1(=O)=O	-2	0	-9	1	14
S=C(c1ccc(-c2ccccc2)cc1)N1CCOCC1	34*	-1	-2	0	1
Cc1nc(-c2cccc(NC(=O)c3cccc(S(=O)(=O)N4CCCC4)c3)c2)cs1	-1	1	-32*	0	2
COc1cc(NS(=O)(=O)c2cnc(N)nc2)cc(OC)c1	6	-2	11	0	1
CCOc1cc(C(=O)NCc2nc(-c3cccc(C)c3)no2)cc(OCC)c1OCC	-1	0	-31*	2	7
COc1ccc2nc(-c3ccccc3)cc(OC)c2c1	6	-6	-60*	0	1
Cc1noc(C)c1CSc1ccc(Br)cc1	4	-6	-33*	0	15
CCOc1ccc(CCNC(=O)c2c(C)oc3ncnc(N4CCOCC4)c23)cc1	16	2	4	-1	1
Cc1ccc(OCCC(=O)Nc2ccc3c(c2)OCO3)cc1	4	-1	6	1	1
O=[N+]([O-])c1ccc(-c2nn(-c3ccccc3)cc2/C=N/n2c(-c3ccncc3)n[nH]c2=S)cc1	5	2	-10	0	0
O=C(Nc1ccc2oc(-c3ccccc3F)nc2c1)c1ccccc1Cl	6	-2	-48*	0	4
CCN(CCNS(=O)(=O)c1ccc2c(c1)oc(=O)n2C)c1ccccc1	1	-7	-31*	0	4
COc1ccc(C2C=C(c3ccc(F)cc3)Nc3nc(-c4ccc(Cl)cc4)nn32)cc1 (stereo not given)	7	-4	9	-1	38*
SMILES	TRHR enhancer	D1 potentiator	D1 antagonist	TRHR agonist	D1 agonist
CCOC(=O)c1cnc2c(ccc3ccccc32)c1Cl	-8	-2	-53*	0	3
CN(C)CC1CCCCC1C1(O)c2ccccc2CSc2sccc21 (stereo not given)	15	-16	-2	-1	78*
COc1cc(CNCc2ccc(OC)cc2OC)cc(OC)c1	2	7	-12	1	16
O=C(Nc1nc2n(n1)C(c1ccccc1)C=C(c1ccc(Cl)cc1)N2)c1ccco1 (stereo not given)	-2	-1	-1	22	47*
COc1ccccc1CNCC(=O)Nc1cc(S(=O)(=O)N2CCOCC2)ccc1Cl	0	-3	-6	0	2
Cc1ccc2nc(C3CCCN(C(=S)Nc4cccc(C)c4C)C3)[nH]c2c1 (stereo not given)	-2	0	11	1	1
COc1ccc(C(CC(=O)N2CCOCC2)c2c(OC)cc(OC)c3c(-c4ccccc4)cc(=O)oc23)cc1 (stereo not given)	0	-9	-41*	0	5
CCOC(=O)c1c(NC(=O)C(C)N2CCN(C(=O)c3ccco3)CC2)sc2c1CCCC2 (stereo not given)	10	-5	-2	-1	40*
CC1(c2ccc(OC(F)F)cc2)NC(=O)N(CC(=O)Nc2ccc(S(N)(=O)=O)cc2)C1=O (stereo not given)	5	-1	-1	0	4
N#CC(C#N)=C(N)CSc1cccc[n+]1[O-]	35*	4	6	0	2
O=C(NCc1cccs1)C1CCN(C(=O)NCc2ccccc2)CC1	1	0	-84*	0	-1
COc1ccc(S(=O)(=O)N2CCNCC2)cc1OC	-3	5	-9	0	3
Cc1nnc(NC(=O)NC(C)N2C(=O)C3C4C=CC(C4)C3C2=O)s1 (stereo not given)	-3	-6	-5	0	2
Cc1ccc(S(=O)(=O)Cc2nc(-c3ccc(C(=O)NCc4ccccc4)cc3)oc2C)cc1	-5	-8	2	0	4
COc1cc(OC)c(OC)cc1/C=C/c1nc2cc3ccccc3cc2c(=O)n1-c1ccccc1Br	0	1	-19	13	78*
COc1ccc(NC(=O)c2cc(S(=O)(=O)N3CCc4ccccc43)cn2C)cc1	3	1	10	0	0
CC(C)N1C(=O)S/C(=C\c2ccc(-c3ccc(Cl)c(C(=O)O)c3)o2)C1=O	5	-4	5	-2	2
CC(C)CC1(C(=O)NCc2cc(F)cc(C(F)(F)F)c2)C=CCN1C(=O)c1ccccc1 (stereo not given)	-19	0	-30*	-1	-1
Cc1cc(CNC(=O)c2cccc(OC3CCN(S(=O)(=O)N(C)C)CC3)c2)on1	3	-10	-39*	0	9
CC(C)(C)C1CCC2(CC1)NC(CO)(CO)CO2 (stereo not given)	10	-1	-34*	1	1
COCCN=C1N[C@@H](c2ccccc2)C(C(=O)OC)=C(C)N1Cc1ccccc1	25	-3	-4	1	2
CCOc1ccc(CNC(=O)c2c(C)nn(-c3ccc(F)cc3)c2-n2cccc2)cc1	5	0	-13	2	15
COc1ccc(CCNC(=O)C23CN(Cc4ccccc4)CC2C(c2cccc([N+](=O)[O-])c2)=NO3)cc1 (stereo not given)	0	0	21	0	3
Cc1cc(CN2CCN(c3cccc(C)c3C)CC2)cs1	6	-8	12	0	13
